Measurements from PubChem BioAssay (EPA / NIEHS).
Calls of active or inactive are those of the source. Rule for the calls: active = hit-call score of the fitted dose curve at least 0.9, where 1 is the maximum; inactive = score below 0.9.

What was measured:
Details in all cases: mRNA level, 48 h; actives raise or lower the signal
[1] = read-out: 3-Hydroxy-3-Methylglutaryl-CoA Synthase 2 (HMGCS2), HMGCS2 (gene 3158); test: LTEA_HepaRG_HMGCS2: Life Technologies and Expression Analysis (LTEA) Assay for 3-Hydroxy-3-Methylglutaryl-CoA Synthase 2 (HMGCS2) using HepaRG (AID 2283504)
Outline: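 Human HepaRG cells in serum-free induction medium were exposed in duplicate for 48 h to 8-point half-log series from 100 uM top in 0.5% DMSO. HMGCS2 mRNA measured by TaqMan qRT-PCR, normalised to ACTB, GAPDH, POLR2A; bidirectional fit versus DMSO.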

HGF (gene 3082) = test: LTEA_HepaRG_HGF: Life Technologies and Expression Analysis (LTEA) Assay for Hepatocyte Growth Facto (HGF) using HepaRG (AID 2283505)
Outline: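 Differentiated HepaRG cells in serum-free induction medium exposed 48 h in duplicate, 8 half-log concentrations from 100 uM in 0.5% DMSO. HGF mRNA by qRT-PCR, normalised to ACTB, GAPDH, POLR2A; bidirectional fitting.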

[2] = read-out: Insulin Like Growth Factor 1 (IGF1), IGF1 (gene 3479); test: LTEA_HepaRG_IGF1: Life Technologies and Expression Analysis (LTEA) Assay for Insulin Like Growth Factor 1 (IGF1) using HepaRG (AID 2283506)
Outline: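 Using human HepaRG liver cells, IGF1 transcript induction or suppression is measured 48 h after dosing across eight concentrations capped at 100 uM. Values derive from bidirectional concentration-response fitting with DMSO as baseline.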

[3] = read-out: Intercellular Adhesion Molecule 1 (ICAM1), ICAM1 (gene 3383); test: LTEA_HepaRG_ICAM1: Life Technologies and Expression Analysis (LTEA) Assay for Intercellular Adhesion Molecule 1 (ICAM1) using HepaRG (AID 2283507)
Outline: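 Differentiated human HepaRG cells in serum-free induction medium exposed 48 h in duplicate to 8 half-log concentrations (top 100 uM, 0.5% DMSO). ICAM1 mRNA quantified by TaqMan qRT-PCR, normalized to ACTB, GAPDH and POLR2A; bidirectional fitting versus DMSO.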

[4] = read-out: Insulin-like growth factor-binding protein 1 (IGFBP1), IGFBP1 (gene 3484); test: LTEA_HepaRG_IGFBP1: Life Technologies and Expression Analysis (LTEA) Assay for Insulin-like growth factor-binding protein 1 (IGFBP1) using HepaRG (AID 2283508)
Outline: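 HepaRG cells, plated 48 h then switched to serum-free induction medium, exposed in duplicate for 48 h to 8-point half-log series from 100 uM in 0.5% DMSO. mRNA measured by qRT-PCR, normalized to ACTB/GAPDH/POLR2A; bidirectional fit versus DMSO.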

[5] = read-out: Interleukin 6 (IL6), IL6 (gene 3569); test: LTEA_HepaRG_IL6: Life Technologies and Expression Analysis (LTEA) Assay for Interleukin 6 (IL6) using HepaRG (AID 2283509)
Outline: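 HepaRG, ~100,000 cells/well, 48 h pre-culture; serum-free induction medium; cmpd 8-pt half-log from 100 uM, 0.5% DMSO, duplicate, 48 h. Lysis in RLT, TaqMan qRT-PCR; gain or loss vs DMSO.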

[6] = read-out: Interleukin 6 Receptor (IL6R), IL6R (gene 3570); test: LTEA_HepaRG_IL6R: Life Technologies and Expression Analysis (LTEA) Assay for Interleukin 6 Receptor (IL6R) using HepaRG (AID 2283510)
Outline: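 Concentration-response in human liver HepaRG cells: eight concentrations from 100 uM downward by half-logs, 48 h exposure, 0.5% DMSO vehicle. IL6R mRNA change measured by qRT-PCR and fitted in both directions relative to vehicle.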

[7] = read-out: Potassium channel subfamily K member 1 (KCNK1), KCNK1 (gene 3775); test: LTEA_HepaRG_KCNK1: Life Technologies and Expression Analysis (LTEA) Assay for Potassium channel subfamily K member 1 (KCNK1) using HepaRG (AID 2283511)
Outline: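 Gain or loss of KCNK1 mRNA is the read-out, quantified by qRT-PCR against three housekeeping genes after 48 h chemical treatment of human HepaRG liver cells. Concentrations ran from 100 uM downward in half-log steps, vehicle 0.5% DMSO.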

[8] = read-out: Keratin 19 (KRT19), KRT19 (gene 3880); test: LTEA_HepaRG_KRT19: Life Technologies and Expression Analysis (LTEA) Assay for Keratin 19 (KRT19) using HepaRG (AID 2283512)
Outline: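 Differentiated HepaRG cells in serum-free induction medium, exposed 48 h in duplicate to 8 half-log concentrations up to 100 uM in 0.5% DMSO. KRT19 mRNA by qRT-PCR, normalized to ACTB, GAPDH, POLR2A; bidirectional fit vs DMSO.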

[9] = read-out: JUN Transcription Factor, JUN (gene 3725); test: LTEA_HepaRG_JUN: Life Technologies and Expression Analysis (LTEA) Assay for JUN Transcription Factor using HepaRG (AID 2283513)
Outline: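 Human HepaRG liver cells receive test chemicals in 0.5% DMSO for 48 h across an eight-point range topping at 100 uM. Expression changes in JUN are scored in both directions against the DMSO vehicle.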

[10] = read-out: Lipase C (LIPC), LIPC (gene 3990); test: LTEA_HepaRG_LIPC: Life Technologies and Expression Analysis (LTEA) Assay for Lipase C (LIPC) using HepaRG (AID 2283514)
Outline: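 Read-out is LIPC transcript level by TaqMan qRT-PCR, normalized to three housekeeping genes, after 48 h chemical treatment of human HepaRG liver cells. Curves span eight concentrations topping at 100 uM; activity in either direction scored relative to 0.5% DMSO.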

[11] = read-out: Lipoprotein lipase (LPL), LPL (gene 4023); test: LTEA_HepaRG_LPL: Life Technologies and Expression Analysis (LTEA) Assay for Lipoprotein lipase (LPL) using HepaRG (AID 2283515)
Outline: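 Read-out is LPL transcript level by qRT-PCR, normalized to three housekeeping genes and fitted bidirectionally against the DMSO control. Human HepaRG cells received chemicals for 48 h at up to 100 uM.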

[12] = read-out: MicroRNA 122 (MIR122), gene 406906; test: LTEA_HepaRG_MIR122: Life Technologies and Expression Analysis (LTEA) Assay for MicroRNA 122 (MIR122) using HepaRG (AID 2283516); note: the transcript read is the microRNA miR-122
Outline: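 HepaRG, 48 h exposure, 8-pt half-log from 100 uM, 0.5% DMSO; TaqMan qRT-PCR; bidirectional fit vs DMSO.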

[13] = read-out: matrix metalloproteinase-10 (MMP10), MMP10 (gene 4319); test: LTEA_HepaRG_MMP10: Life Technologies and Expression Analysis (LTEA) Assay for matrix metalloproteinase-10 (MMP10) using HepaRG (AID 2283517)
Outline: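 Gain or loss of MMP10 mRNA is fitted relative to the 0.5% DMSO vehicle. The human hepatic line HepaRG receives a 48-hour serum-free exposure, in duplicate, with a maximum concentration of 100 uM.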

MYC, MYC (gene 4609) = test: LTEA_HepaRG_MYC: Life Technologies and Expression Analysis (LTEA) Assay for MYC using HepaRG (AID 2283518)
Outline: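 Differentiated HepaRG cells exposed 48 h in serum-free induction medium to 8 concentrations (top 100 uM, half-log steps; 0.5% DMSO), duplicate. MYC mRNA measured by Fluidigm qRT-PCR, normalized to ACTB, GAPDH, POLR2A; bidirectional fit versus DMSO.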

[14] = read-out: matrix metalloproteinase-3 (MMP3), MMP3 (gene 4314); test: LTEA_HepaRG_MMP3: Life Technologies and Expression Analysis (LTEA) Assay for matrix metalloproteinase-3 (MMP3) using HepaRG (AID 2283519)
Outline: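 HepaRG, human; 48 h dosing, 8 conc. (max 100 uM, half-log), duplicate, 0.5% DMSO. Readout: MMP3 transcript by Fluidigm TaqMan qRT-PCR, ACTB/GAPDH/POLR2A-normalised. Gain or loss fitted vs DMSO.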

[15] = read-out: Paternally Expressed 10 (PEG10), PEG10 (gene 23089); test: LTEA_HepaRG_PEG10: Life Technologies and Expression Analysis (LTEA) Assay for Paternally Expressed 10 (PEG10) using HepaRG (AID 2283520)
Outline: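 Chemicals tested on HepaRG cells for 48 h, highest concentration 100 uM. PEG10 expression assessed by qRT-PCR relative to DMSO control.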

[16] = read-out: Protein phosphatase 2A (PPP2R4), PTPA (gene 5524); test: LTEA_HepaRG_PPP2R4: Life Technologies and Expression Analysis (LTEA) Assay for Protein phosphatase 2A (PPP2R4) using HepaRG (AID 2283522)
Outline: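 Gene-expression endpoint in HepaRG hepatic cells: 48 h treatment across eight half-log concentrations up to 100 uM in 0.5% DMSO. PPP2R4 mRNA by qRT-PCR, normalized to three endogenous control genes.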

[17] = read-out: Phosphatase and tensin (PTEN), PTEN (gene 5728); test: LTEA_HepaRG_PTEN: Life Technologies and Expression Analysis (LTEA) Assay for Phosphatase and tensin (PTEN) using HepaRG (AID 2283523)
Outline: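 Read-out is PTEN transcript level by multiplexed TaqMan qRT-PCR after 48 h chemical treatment of human HepaRG cultures in serum-free induction medium. Concentrations spanned 100 uM downward in half-log steps, 0.5% DMSO throughout; activity fitted in both directions against vehicle.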

[18] = read-out: Nuclear factor NF-kappa-B p105 subunit (Homo sapiens) (UniProt P19838); test: LTEA_HepaRG_NFKB1: Life Technologies and Expression Analysis (LTEA) Assay for Nuclear Factor Kappa B Subunit 1 (NFKB1) using HepaRG (AID 2283521)
Outline: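 Differentiated human HepaRG cells in serum-free induction medium with 0.5% DMSO were exposed for 48 h to eight half-log concentrations, top 100 uM, in duplicate. NFKB1 mRNA measured by Fluidigm TaqMan qRT-PCR, normalised to ACTB, GAPDH and POLR2A; bidirectional fit versus DMSO.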

Measured: AC50

Sequence of Nuclear factor NF-kappa-B p105 subunit (Homo sapiens) (P19838 whole entry, looked up): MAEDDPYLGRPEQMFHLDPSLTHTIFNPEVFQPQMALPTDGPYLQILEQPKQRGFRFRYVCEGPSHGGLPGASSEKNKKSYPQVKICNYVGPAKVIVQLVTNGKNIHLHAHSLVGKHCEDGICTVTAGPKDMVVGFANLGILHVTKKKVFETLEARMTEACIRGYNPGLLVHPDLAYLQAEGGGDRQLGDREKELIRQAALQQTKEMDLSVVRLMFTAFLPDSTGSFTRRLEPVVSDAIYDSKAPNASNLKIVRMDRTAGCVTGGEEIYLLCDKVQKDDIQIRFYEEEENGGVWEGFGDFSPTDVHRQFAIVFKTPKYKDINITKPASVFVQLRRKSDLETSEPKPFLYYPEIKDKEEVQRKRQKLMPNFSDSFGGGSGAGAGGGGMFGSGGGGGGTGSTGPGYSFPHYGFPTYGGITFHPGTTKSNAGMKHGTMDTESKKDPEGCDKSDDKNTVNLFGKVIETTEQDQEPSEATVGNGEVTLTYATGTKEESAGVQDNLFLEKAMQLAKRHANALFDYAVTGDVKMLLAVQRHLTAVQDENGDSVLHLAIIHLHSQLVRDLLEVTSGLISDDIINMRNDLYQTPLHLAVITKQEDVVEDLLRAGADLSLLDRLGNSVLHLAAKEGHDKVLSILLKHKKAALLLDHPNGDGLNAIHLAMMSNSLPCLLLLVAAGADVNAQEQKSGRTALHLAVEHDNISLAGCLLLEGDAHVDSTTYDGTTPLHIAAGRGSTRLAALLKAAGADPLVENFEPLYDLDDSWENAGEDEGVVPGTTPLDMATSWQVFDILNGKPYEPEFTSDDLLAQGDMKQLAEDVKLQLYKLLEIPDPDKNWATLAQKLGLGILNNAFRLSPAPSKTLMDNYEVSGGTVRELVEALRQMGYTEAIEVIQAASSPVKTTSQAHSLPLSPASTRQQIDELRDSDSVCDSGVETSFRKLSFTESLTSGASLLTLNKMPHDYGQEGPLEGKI

CCCCCCCCCCCCCCCCOS(=O)(=O)O
active: [2] 44.2 µM
not listed: [18]
inactive: all other assays above

O=c1[nH]cnc2c1ncn2[C@H]1CC[C@@H](CO)O1
not listed: [18]
inactive: all other assays above

C[C@]12C=CC(=O)C=C1CC[C@H]1[C@@H]3C[C@@H](O)[C@](O)(C(=O)CO)[C@@]3(C)C[C@H](O)[C@@]12F
not listed: [18]
inactive: all other assays above

CCc1cccc(CC)c1N
not listed: [18]
inactive: all other assays above

c1ccc2ncccc2c1
not listed: [18]
inactive: all other assays above

NNC(=O)c1ccncc1
not listed: [11]
inactive: all other assays above

Cn1c(=O)c2[nH]cnc2n(C)c1=O
not listed: [3] | [4]
inactive: all other assays above

Cn1cc[nH]c1=S
not listed: HGF (gene 3082)
inactive: all other assays above

Nc1ccn([C@@H]2O[C@H](CO)[C@@H](O)[C@@H]2O)c(=O)n1
not listed: [18]
inactive: all other assays above

CCCOc1ccc(S(=O)(=O)N2CCN(CC)CC2)cc1-c1nc2c(CC)n(Cc3ccccn3)nc2c(=O)[nH]1
active: [2] 14.5 µM | [4] 68.3 µM | [11] 56.7 µM
inactive: all other assays above

C=CN1CCCC1=O
not listed: [18]
inactive: all other assays above

CC(C)c1nnc2ccc(-c3ocnc3-c3cc(F)ccc3F)cn12
active: [1] 59.1 µM | [2] 66.1 µM | [4] 12.8 µM | [8] 18.7 µM | [10] 83.4 µM | [12] 50 µM | [14] 7.09 µM
not listed: HGF (gene 3082) | [18]
inactive: all other assays above

O=C1CN(N=Cc2ccc([N+](=O)[O-])o2)C(=O)N1
active: [1] 72 µM | [2] 50 µM | [4] 33.4 µM | [8] 88.7 µM | [11] 91.3 µM | MYC, MYC (gene 4609) 80.1 µM
not listed: HGF (gene 3082) | [18]
inactive: all other assays above

CCOC(N)=O
not listed: [18]
inactive: all other assays above
